# Source: PubChem BioAssay (NCI)
# This is part of a sample that, as a whole, favours compounds with a hit. Of some 83,000 tested, about 20% had one in any assay.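 A percent growth of 40 corresponds to 60% growth inhibition; 0 means no net growth; -100 means all cells died. Active threshold: below 10.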 Values without a mark were called inactive. The source made the active and inactive calls.
# Assays:
# Assay in all cases: NCI-60 one-dose screen, 48 h (100 = growth as untreated, 0 = no growth, -100 = all killed)
# Settings in all cases: 10 µM unless noted
# DU-145 prostate = system: DU-145 prostate
# K-562 leukemia = system: K-562 leukemia
# MALME-3M melanoma = system: MALME-3M melanoma
# MDA-MB-231 breast = system: MDA-MB-231 breast
# RXF 393 renal = system: RXF 393 renal
# SF-268 CNS = system: SF-268 CNS
# SF-295 CNS = system: SF-295 CNS
# SF-539 CNS = system: SF-539 CNS
# UACC-257 melanoma = system: UACC-257 melanoma
# M14 melanoma = system: M14 melanoma
Structure (SMILES),growth (DU-145 prostate),growth (K-562 leukemia),growth (MALME-3M melanoma),growth (MDA-MB-231 breast),growth (RXF 393 renal),growth (SF-268 CNS) [%],growth (SF-295 CNS),growth (SF-539 CNS),growth (UACC-257 melanoma),growth (M14 melanoma)
COc1ccc(OC)c(CCn2cncc2-c2c[nH]c3ccccc23)c1,88.4%,42.4%,74.5%,72.2%,74.4%,71.1,71.6%,88.5%,80.8%,73.3%
Cn1cc(CC2CC(=O)N(c3ccccc3)C2=O)sc1=NC(=O)c1ccccc1 (stereo not given),103%,104%,89.9%,111%,92.2%,96.2,102%,99.8%,98%,90.9%
N#CC1C(C#N)C2c3ccccc3C=CN2C1C(=O)c1ccc(Br)cc1 (stereo not given),97.8%,99.8%,100%,92.2%,105%,95.1,96.8%,89.3%,103%,104%
CCOC(=O)c1cc(C(=O)c2cc(OC)cc(OC)c2)n2ccc3ccccc3c12,100%,98.7%,99.1%,80.1%,61.5%,78.1,94.9%,74.1%,93.4%,105%
CC1(C)c2[nH]c3ccccc3c2C[C@]2(C)[C@H]3C(=O)C=C4[C@@H]5C[C@@](C)(C(N)=O)CC[C@]5(C)CC[C@@]4(C)[C@]3(C)CC[C@@H]12,92.2%,31.3%,79.3%,74.1%,70.5%,69.1,82.9%,92.8%,83.2%,80.2%
COc1cc2cc(CN3CCN(c4nccc(-c5ccc6ccccc6c5)n4)CC3)c(=O)[nH]c2cc1OC,74%,13.6%,103%,73.8%,81.8%,94,101%,110%,77%,109%
CCN(CC)CCOc1ccc(NC(=O)C(C(C)C)N2C(=O)/C(=C/c3ccc(Br)cc3)SC2=S)cc1 (stereo not given),73%,-64.8% (active),-34.4% (active),50.7%,71.6%,76.6,101%,88.2%,93.5%,75.8%
O=C(c1nc2ccccc2[nH]1)C1C(c2ccc(Br)cc2)C2CC3CCCC[C@H]3N2[C@@]12C(=O)Nc1cc(Cl)ccc12 (stereo not given in full),52%,25.3%,32%,41.6%,34%,42,31.6%,56%,43.2%,26.9%
COc1ccc(/C=C2\Oc3cc(OCCCCCN4CCCCC4)ccc3C2=O)cc1OC,89.6%,-54.6% (active),83.7%,86.7%,76.3%,87.2,98.6%,81.1%,87.4%,89.1%
COc1ccccc1/C=C1\Oc2cc(OCCN3CCCC3)ccc2C1=O,89.2%,-5.04% (active),104%,81.8%,71.5%,91.3,95.4%,85.9%,95%,77.2%
O=C(Nc1cccc(C(=O)N2CCc3ccc(Cl)cc32)c1)c1ccco1,67.8%,13.9%,40.9%,44.9%,39.9%,55.9,30.8%,26.8%,52.2%,18.2%
Nc1c(C(=O)Nc2cccc3cnccc23)sc2nc3c(cc12)CN(Cc1ccccc1)CC3,109%,96.5%,101%,89.1%,103%,103,106%,107%,124%,102%
O=S(=O)(NCCCNc1nccc(-c2c(-c3cccc(F)c3)nc3sccn23)n1)c1cccc(F)c1,55.5%,20.1%,63.2%,75.9%,78.8%,55.6,51.1%,86.4%,50.8%,28.6%
CCN(CC)c1ccc(C(=O)c2ccccc2)cc1,102%,95.2%,95.3%,100%,111%,96.9,101%,97.7%,96.1%,102%
CC(=O)N1N=C(c2ccc(-n3ccc(C(F)(F)F)n3)c(F)c2)CC1c1ccc[nH]1 (stereo not given),109%,91.9%,102%,105%,116%,104,98.8%,102%,96.4%,102%
COc1cccc2c1c1nc3cc(C)c(C)cc3nc1n2CCN(C)C,19.7%,6.22% (active),-12.1% (active),23.5%,30%,37.9,20.1%,23.2%,8.52% (active),22.2%
CCCCCN1C=C/C(=C\C(=O)N(C)c2ccccc2Br)c2ccccc21,109%,74.6%,91%,97.6%,101%,96.4,95.1%,99.6%,93%,104%
CCCCCCCCCCCCCCCC[N+]1(C)CCN(SN2CC[N+](C)(CCCCCCCCCCCCCCCC)CC2)CC1,70.5%,40.4%,78.4%,53.9%,-7.8% (active),64.4,71.2%,48.7%,92.9%,20.8%
C=C(C)[C@@H]1CC[C@]2(C(=O)N3CCN(C)CC3)CC[C@]3(C)[C@H](CC[C@@H]4[C@@]5(C)C/C(=C/c6ccncc6)C(=O)C(C)(C)[C@@H]5CC[C@]43C)[C@@H]12,72.7%,21%,62%,74.3%,49.4%,62.3,75.2%,73.4%,56.9%,68.5%
CN1CCN(c2ccc(NC3=C(Cl)C(=O)c4ncccc4C3=O)cc2C(F)(F)F)CC1,96.6%,3.72% (active),-92.1% (active),4.49% (active),-71.4% (active),87.7,106%,104%,-56.8% (active),39.8%
COc1ccc(C(=O)c2cc(OC)c(OC)c(OC)c2)cc1O,9.94% (active),8.98% (active),35.2%,24.8%,0.69% (active),29.3,-8.79% (active),-22.1% (active),69.3%,-3.92% (active)
CN(C)CCC(=O)c1ccc([N+](=O)[O-])cc1,108%,114%,104%,100%,108%,112,103%,96.4%,108%,102%
Oc1c(Cl)cc(Cl)c(Cl)c1CNCCNCc1c(O)c(Cl)cc(Cl)c1Cl,45.9%,10.3%,13.4%,35.5%,28.2%,25,18.3%,-9.34% (active),4.63% (active),20.3%
CC1(C)CC[C@]2(C(=O)O)CC[C@]3(C)C(=CC[C@@H]4[C@@]5(C)Cc6c([nH]c7ccccc67)C(C)(C)[C@@H]5CC[C@]43C)[C@@H]2C1,49.5%,28.8%,115%,65.5%,67.2%,54,36.7%,36.2%,88.5%,76.4%
C=C1C(=O)O[C@H]2[C@H]1CC/C(CNC(=O)C(C)c1ccc(CC(C)C)cc1)=C\CC[C@@]1(C)O[C@@H]21 (stereo not given in full),16.4%,-13.8% (active),-60.7% (active),-1.8% (active),-64.4% (active),43.9,75.9%,-74.8% (active),-11.4% (active),-74.3% (active)
N#CC1C(C#N)C(C(=O)c2ccc(Br)cc2)N2c3ccccc3C=CC12 (stereo not given),91.9%,24.4%,67.3%,57.6%,74.5%,78.5,89.1%,89.3%,98.9%,75.3%
CCOC(=O)c1nc2c3ccccc3ccn2c1C(=O)OCC,92.1%,99.1%,103%,98.2%,103%,89,104%,99.9%,126%,121%
